For 14 targets, log2 fold change results are on record in the supplement of paper PMC10849652.

Holding throughout (experiment): log2 fold change, soluble protein after heating vs DMSO (PISA); higher = thermal stabilisation; K562 cells, 10 uM, 30 min; active = over 0.2 and 3.5 SD of the protein, either way, in both replicates (recomputed)
Compound in test [1]: NC(=O)Nc1cc(-c2cccc(F)c2)sc1C(=O)N[C@H]1CCCNC1
In outline: (§1)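 Soluble protein was defined as the supernatant after 21,000xg for 90 min. It came from K562 cells at 2×10^6 cells/mL given 10 μM compound for 30 min, heated in aliquots for 3 min across 48°C-58°C, pooled, and extracted in PBS with 0.5% NP-40 at 4°C, and was quantified by TMTpro 16plex LC-MS/MS with equalised channel sums. Thermal stability against control samples, from duplicates, is reported as log2 fold change.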

Compound in test [2]: NC(=O)c1cnc(N[C@@H]2CCCC[C@@H]2N)nc1Nc1cccc(-n2nccn2)c1
The method in brief:
as §1

Compound in test [3]: NC1(c2ccc(-c3nc4ccn5c(=O)[nH]nc5c4cc3-c3ccccc3)cc2)CCC1
In outline: as §1

Compound in test [4]: NCC(=O)Nc1ccc(-n2nc(C(F)(F)F)cc2-c2ccc3c(ccc4ccccc43)c2)cc1
The method in brief:
as §1

Compound in a further test: Nc1ccccc1NC(=O)c1ccc(CNC(=O)OCc2cccnc2)cc1 [entinostat]
In outline: as §1

Compound in another test: O=C(CCCCCCC(=O)Nc1ccccc1)NO [vorinostat]
The method in brief:
as §1

Compound in another test: O=C(CCCCCCNC(=O)c1cnc(N(c2ccccc2)c2ccccc2Cl)nc1)NO [citarinostat]
In outline:
as §1

Compound in the next test: O=C(O)c1ccc2c(c1)nc(Nc1cccc(Cl)c1)c1ccncc12 [silmitasertib]
The method in brief:
as §1

Compound in test [5]: O=C1NC(=O)C(c2cnc3ccccn23)=C1c1cn2c3c(cc(F)cc13)CN(C(=O)N1CCCCC1)CC2
In outline: as §1

Compound in test [6]: c1cc(OCCN2CCCCC2)cc(-c2n[nH]c3ccc(-c4nnc[nH]4)cc23)c1
In outline: as §1

About 7,900 targets were measured; listed, in parts, are those with a hit and a random draw of the rest. About 0.6% of all pairs of compound and target were hits. A number with no mark means an inactive call.

UniProt Q8NBJ9, sequence (Q8NBJ9 whole entry, looked up): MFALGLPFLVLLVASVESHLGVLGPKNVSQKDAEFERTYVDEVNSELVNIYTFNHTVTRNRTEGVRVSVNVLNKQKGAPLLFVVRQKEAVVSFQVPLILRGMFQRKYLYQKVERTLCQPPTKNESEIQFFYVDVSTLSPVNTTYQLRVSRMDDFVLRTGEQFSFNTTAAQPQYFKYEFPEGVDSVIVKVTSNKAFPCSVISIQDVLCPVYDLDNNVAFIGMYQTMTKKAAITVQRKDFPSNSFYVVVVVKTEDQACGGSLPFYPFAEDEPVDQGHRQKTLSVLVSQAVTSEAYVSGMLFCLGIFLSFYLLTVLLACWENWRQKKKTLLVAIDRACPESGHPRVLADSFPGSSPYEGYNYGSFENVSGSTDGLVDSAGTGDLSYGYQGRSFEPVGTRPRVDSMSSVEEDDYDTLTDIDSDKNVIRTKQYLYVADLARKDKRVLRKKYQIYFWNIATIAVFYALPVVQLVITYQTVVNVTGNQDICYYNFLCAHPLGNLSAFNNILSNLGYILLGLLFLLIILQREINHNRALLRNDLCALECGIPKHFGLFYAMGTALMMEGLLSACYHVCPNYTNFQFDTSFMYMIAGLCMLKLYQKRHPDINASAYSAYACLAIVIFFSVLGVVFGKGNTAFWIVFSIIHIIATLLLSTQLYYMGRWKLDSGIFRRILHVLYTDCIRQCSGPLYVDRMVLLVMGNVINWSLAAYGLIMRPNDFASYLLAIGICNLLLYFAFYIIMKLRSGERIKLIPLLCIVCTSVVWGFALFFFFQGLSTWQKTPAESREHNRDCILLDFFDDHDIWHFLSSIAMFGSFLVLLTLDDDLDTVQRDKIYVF
UniProt Q96T23, sequence (Q96T23 whole entry, looked up): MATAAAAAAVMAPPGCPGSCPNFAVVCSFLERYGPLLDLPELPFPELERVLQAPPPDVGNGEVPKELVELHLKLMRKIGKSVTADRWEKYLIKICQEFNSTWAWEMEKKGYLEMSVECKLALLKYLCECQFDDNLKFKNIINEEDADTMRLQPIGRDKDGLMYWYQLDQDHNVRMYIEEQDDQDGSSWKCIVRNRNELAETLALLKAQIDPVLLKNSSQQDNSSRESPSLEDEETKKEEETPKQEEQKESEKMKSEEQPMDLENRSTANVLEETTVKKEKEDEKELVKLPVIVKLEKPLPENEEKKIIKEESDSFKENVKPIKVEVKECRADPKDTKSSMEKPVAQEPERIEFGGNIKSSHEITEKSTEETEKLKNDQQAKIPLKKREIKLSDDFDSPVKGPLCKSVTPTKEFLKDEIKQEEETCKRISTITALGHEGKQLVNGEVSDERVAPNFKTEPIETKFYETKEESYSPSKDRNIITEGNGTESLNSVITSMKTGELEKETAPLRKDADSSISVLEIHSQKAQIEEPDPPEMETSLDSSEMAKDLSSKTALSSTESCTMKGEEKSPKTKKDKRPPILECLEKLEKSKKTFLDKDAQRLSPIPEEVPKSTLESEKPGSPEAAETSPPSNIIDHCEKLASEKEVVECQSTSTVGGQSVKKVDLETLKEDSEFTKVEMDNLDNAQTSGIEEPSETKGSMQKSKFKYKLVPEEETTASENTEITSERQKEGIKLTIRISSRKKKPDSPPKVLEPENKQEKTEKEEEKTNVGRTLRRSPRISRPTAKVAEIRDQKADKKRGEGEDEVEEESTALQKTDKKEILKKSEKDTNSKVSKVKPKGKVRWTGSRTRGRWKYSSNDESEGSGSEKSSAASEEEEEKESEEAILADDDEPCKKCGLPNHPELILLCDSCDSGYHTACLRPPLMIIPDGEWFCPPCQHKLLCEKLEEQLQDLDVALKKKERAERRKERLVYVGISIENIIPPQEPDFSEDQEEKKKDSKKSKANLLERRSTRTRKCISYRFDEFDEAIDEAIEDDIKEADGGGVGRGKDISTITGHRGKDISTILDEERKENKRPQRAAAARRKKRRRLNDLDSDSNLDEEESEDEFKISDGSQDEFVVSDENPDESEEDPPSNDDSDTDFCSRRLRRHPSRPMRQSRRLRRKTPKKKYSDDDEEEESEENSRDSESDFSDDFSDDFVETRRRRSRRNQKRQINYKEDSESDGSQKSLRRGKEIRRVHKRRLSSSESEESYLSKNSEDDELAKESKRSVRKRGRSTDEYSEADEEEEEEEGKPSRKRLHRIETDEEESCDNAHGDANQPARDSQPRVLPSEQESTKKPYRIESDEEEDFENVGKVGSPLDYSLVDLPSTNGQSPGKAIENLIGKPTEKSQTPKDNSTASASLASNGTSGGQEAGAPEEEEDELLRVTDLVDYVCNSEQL
UniProt P40938, sequence (P40938 whole entry, looked up): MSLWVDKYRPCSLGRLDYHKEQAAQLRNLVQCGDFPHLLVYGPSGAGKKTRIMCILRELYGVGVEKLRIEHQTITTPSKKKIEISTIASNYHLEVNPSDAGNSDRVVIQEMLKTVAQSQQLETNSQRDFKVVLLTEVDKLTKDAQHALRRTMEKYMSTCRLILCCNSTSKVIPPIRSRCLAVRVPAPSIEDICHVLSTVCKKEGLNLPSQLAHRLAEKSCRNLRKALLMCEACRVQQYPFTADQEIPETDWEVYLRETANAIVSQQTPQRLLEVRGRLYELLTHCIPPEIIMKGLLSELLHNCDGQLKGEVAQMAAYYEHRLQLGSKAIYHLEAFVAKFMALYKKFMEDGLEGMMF
UniProt Q01974, sequence (Q01974 whole entry, looked up): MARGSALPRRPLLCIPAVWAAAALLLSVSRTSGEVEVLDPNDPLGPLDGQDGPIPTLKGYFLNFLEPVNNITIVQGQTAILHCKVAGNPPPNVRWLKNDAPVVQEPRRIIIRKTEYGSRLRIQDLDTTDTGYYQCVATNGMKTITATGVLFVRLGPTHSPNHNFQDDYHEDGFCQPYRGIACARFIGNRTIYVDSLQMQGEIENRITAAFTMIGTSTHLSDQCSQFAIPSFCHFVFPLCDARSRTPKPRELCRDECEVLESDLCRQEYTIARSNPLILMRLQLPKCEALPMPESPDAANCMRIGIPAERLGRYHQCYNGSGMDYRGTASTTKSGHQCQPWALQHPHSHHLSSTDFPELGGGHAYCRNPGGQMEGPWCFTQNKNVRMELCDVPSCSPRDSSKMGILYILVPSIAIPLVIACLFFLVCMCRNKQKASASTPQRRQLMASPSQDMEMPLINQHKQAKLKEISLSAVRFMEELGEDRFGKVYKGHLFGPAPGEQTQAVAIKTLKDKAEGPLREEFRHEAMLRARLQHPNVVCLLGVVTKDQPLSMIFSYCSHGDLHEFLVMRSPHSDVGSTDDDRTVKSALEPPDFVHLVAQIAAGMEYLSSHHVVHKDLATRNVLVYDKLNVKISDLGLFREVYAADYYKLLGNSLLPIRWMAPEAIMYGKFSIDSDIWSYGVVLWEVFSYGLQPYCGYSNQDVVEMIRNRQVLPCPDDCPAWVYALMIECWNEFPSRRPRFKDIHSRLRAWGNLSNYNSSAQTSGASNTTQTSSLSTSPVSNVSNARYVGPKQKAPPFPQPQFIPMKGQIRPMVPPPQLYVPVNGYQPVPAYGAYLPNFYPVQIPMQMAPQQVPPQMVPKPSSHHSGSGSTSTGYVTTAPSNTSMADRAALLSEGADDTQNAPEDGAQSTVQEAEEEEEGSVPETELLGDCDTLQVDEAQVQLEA
UniProt Q96EE3, sequence (Q96EE3 whole entry, looked up): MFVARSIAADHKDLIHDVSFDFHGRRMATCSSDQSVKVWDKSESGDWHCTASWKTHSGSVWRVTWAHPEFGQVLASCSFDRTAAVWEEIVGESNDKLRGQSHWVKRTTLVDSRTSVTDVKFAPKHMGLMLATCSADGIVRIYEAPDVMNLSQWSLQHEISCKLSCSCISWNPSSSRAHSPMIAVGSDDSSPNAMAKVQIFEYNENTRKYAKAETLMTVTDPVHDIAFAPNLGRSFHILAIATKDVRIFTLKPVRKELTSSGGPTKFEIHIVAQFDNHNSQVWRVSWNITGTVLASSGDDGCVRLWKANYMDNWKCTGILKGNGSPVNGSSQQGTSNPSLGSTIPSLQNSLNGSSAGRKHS
UniProt P11233, sequence (P11233 whole entry, looked up): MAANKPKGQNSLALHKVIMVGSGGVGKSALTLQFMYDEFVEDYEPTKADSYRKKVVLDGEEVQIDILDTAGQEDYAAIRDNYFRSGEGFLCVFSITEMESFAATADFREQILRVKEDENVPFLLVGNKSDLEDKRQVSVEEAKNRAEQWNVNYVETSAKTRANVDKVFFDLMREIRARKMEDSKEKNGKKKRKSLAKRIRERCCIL
UniProt Q9BWF3, sequence (Q9BWF3 whole entry, looked up): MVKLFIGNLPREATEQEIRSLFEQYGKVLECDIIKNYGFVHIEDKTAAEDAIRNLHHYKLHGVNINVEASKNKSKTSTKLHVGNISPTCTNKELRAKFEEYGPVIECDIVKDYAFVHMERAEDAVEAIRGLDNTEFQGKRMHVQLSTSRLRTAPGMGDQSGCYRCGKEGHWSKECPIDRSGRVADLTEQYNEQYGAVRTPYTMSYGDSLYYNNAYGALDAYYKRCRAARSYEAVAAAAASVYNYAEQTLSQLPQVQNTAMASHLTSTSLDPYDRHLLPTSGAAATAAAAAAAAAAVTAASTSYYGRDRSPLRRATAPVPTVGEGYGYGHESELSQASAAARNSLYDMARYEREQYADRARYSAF
UniProt Q8IZV5, sequence (Q8IZV5 whole entry, looked up): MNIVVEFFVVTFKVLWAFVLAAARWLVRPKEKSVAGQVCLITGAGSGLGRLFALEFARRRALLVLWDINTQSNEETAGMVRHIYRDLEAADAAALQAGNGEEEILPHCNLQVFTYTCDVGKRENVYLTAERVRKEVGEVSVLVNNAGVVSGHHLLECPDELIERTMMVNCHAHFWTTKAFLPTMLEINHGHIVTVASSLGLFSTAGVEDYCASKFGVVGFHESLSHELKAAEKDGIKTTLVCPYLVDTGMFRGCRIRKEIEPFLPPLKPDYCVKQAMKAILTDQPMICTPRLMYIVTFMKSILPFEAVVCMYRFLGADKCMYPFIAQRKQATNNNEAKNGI

RSF1 (UniProt Q96T23): the log2 fold change in [1] was -0.17; in test [2] it was -0.078; in test [3], -0.246; in [4], -0.198; with entinostat, 0.073; in the test with vorinostat it was 0.028. Further, the log2 fold change with citarinostat is -0.087; with silmitasertib, 0.04; in test [5] it was -0.182; in [6], 0.081.
In the case of RRAGC (UniProt Q9HB90), the log2 fold change was -0.001 in [1]; -0.091 in test [2]; -0.265 (active) in [3]; -0.069 in test [4]; -0.004 in the test with entinostat; -0.015 with vorinostat. Also, the log2 fold change with citarinostat was 0.041; in the test with silmitasertib, 0.014; in test [5], 0.011; in test [6] it was -0.027.
With SERINC3 (UniProt Q13530), the log2 fold change was -0.111 in [1]; -0.027 in [2]; -0.195 in [3]; -0.267 in test [4]; -0.07 in the test with entinostat; -0.044 with vorinostat. Further, the log2 fold change is -0.093 in the test with citarinostat, 0.054 with silmitasertib, 0.018 in test [5] and -0.031 in test [6].
SIDT2 isoform 2 (UniProt Q8NBJ9): the log2 fold change in [1] was 0.057; in test [2], -0.01; in [3], -0.086; in test [4], 0.297; with entinostat, -0.064; with vorinostat it was -0.107. The log2 fold change with citarinostat is 0.002; with silmitasertib, -0.067; in test [5], 0.029; in test [6], 0.108.
With RFC3 (UniProt P40938), the log2 fold change in [1] is -0.001; in test [2], -0.039; in [3], -0.078; in [4], -0.023; with entinostat, -0.028; with vorinostat, 0.028. For the same target, the log2 fold change in the test with citarinostat is 0.077; in the test with silmitasertib it was -0.006; in test [5] it was -0.039; in test [6] it was -0.013.
Take RPS18 (UniProt P62269): the log2 fold change in [1] is -0.032; in test [2] it was 0.08; in test [3], 0.122; in [4], 0.049; with entinostat, -0.083; with vorinostat it was 0.023. The log2 fold change with citarinostat is -0.093; in the test with silmitasertib, 0; in [5] it was 0.069; in test [6], -0.145.
In the case of SEH1L isoform 1 (UniProt Q96EE3), the log2 fold change in [1] is 0.007; in [2] it was -0.027; in test [3] it was -0.014; in test [4] it was -0.004; with entinostat, -0.04; in the test with vorinostat, 0.022. The log2 fold change was 0.064 with citarinostat, 0.076 in the test with silmitasertib, -0.027 in test [5] and -0.065 in test [6].
ROR2 (UniProt Q01974): the log2 fold change in test [1] is -0.007; in test [2] it was -0.01; in test [3] it was -0.03; in [4], -0.04; in the test with entinostat it was 0.004; with vorinostat, 0.003. The log2 fold change with citarinostat was 0.078; with silmitasertib it was -0.027; in test [5] it was 0.012; in test [6], -0.151.
As to SCPEP1 (UniProt Q9HB40), the log2 fold change in test [1] is 0.036; in [2] it was 0.001; in test [3], -0.314 (active); in test [4], 0.008; with entinostat, 0.023; with vorinostat, -0.037. The log2 fold change with citarinostat was -0.043; with silmitasertib it was 0.003; in [5], 0.024; in test [6] it was 0.022.
As to RBM4 (UniProt Q9BWF3), the log2 fold change in [1] was 0.015; in test [2], -0.031; in test [3] it was -0.017; in [4] it was -0.033; in the test with entinostat, 0.023; in the test with vorinostat, 0.06. The log2 fold change is -0.015 with citarinostat, 0.095 with silmitasertib, -0.002 in test [5] and -0.092 in test [6].
As for RAC1 (UniProt P63000), the log2 fold change is 0.093 in [1]; 0.043 in test [2]; 0.018 in test [3]; 0.051 in test [4]; 0.047 with entinostat; 0.084 with vorinostat. For the same target, the log2 fold change with citarinostat was -0.087; in the test with silmitasertib, -0.078; in [5], 0.065; in test [6], 0.146.
Regarding RAC3 (UniProt P60763), the log2 fold change is -0.142 in test [1]; 0.067 in test [2]; 0.058 in [3]; -0.002 in test [4]; -0.14 with entinostat; -0.037 with vorinostat. For the same target, the log2 fold change with citarinostat is -0.007; with silmitasertib it was 0.016; in [5], -0.083; in test [6], 0.176.
Turning to RDH10 (UniProt Q8IZV5), the log2 fold change in test [1] is -0.033; in test [2], -0.017; in test [3] it was -0.016; in [4] it was 0.015; with entinostat it was 0.015; with vorinostat, -0.069. The log2 fold change with citarinostat is -0.019; with silmitasertib it was -0.097; in [5] it was -0.039; in test [6], 0.012.
As to RALA (UniProt P11233), the log2 fold change in [1] was -0.03; in test [2] it was -0.019; in test [3] it was 0.057; in test [4], 0.004; with entinostat, -0.064; with vorinostat, 0.142. Further, the log2 fold change was 0.082 with citarinostat, -0.021 with silmitasertib, 0.028 in test [5] and -0.028 in test [6].
